# High-throughput results (PubChem)
# GIRK2 activator: activators of NPY4-receptor-primed GIRK2 channels, summary, cell-based, HEK293, thallium flux; activation (% efficacy), % for hits at 37.5 µM; 34,000 tested, under 10 active; G protein-activated inward rectifier potassium channel 2 (Homo sapiens), P48051; AID 1259324, 2017; HEK293 GIRK2/NPY4 cells, thallium flux fluorescence;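 active means primary screen hit, no activity in plain HEK293 cells, and in GIRK2-only cells above 5% efficacy rising with concentration; inactive means the rest, including fluorescent compounds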;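 further: efficacy is normalized control-subtracted fluorescence 15 s after thallium addition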
# AMPAR-TARP mod: modulators of GluA2-stargazin AMPA receptor complexes, primary screen, cell-based, membrane potential dye | Voltage-dependent calcium channel gamma-2 subunit (Mus musculus) + Glutamate receptor 2 … | HEK293 GluA2+stargazin, membrane potential dye (FDSS), glutamate EC50; hits were called plate by plate, in both directions | calls only at 30 µM | actives 3.5% (n = 40,000);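 active means any of four per-well response measures lying three or more SD from its plate-wide compound average, in either direction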
# Target sequence (O88602 whole entry, looked up): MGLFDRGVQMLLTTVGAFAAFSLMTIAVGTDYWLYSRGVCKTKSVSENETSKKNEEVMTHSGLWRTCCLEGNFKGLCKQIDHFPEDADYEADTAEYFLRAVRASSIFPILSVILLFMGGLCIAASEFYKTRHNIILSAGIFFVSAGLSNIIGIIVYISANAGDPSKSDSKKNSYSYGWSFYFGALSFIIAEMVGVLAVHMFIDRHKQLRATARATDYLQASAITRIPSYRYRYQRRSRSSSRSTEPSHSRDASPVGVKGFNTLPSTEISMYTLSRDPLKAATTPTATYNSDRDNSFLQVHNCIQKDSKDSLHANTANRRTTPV
# Target sequence (P19491 whole entry, looked up): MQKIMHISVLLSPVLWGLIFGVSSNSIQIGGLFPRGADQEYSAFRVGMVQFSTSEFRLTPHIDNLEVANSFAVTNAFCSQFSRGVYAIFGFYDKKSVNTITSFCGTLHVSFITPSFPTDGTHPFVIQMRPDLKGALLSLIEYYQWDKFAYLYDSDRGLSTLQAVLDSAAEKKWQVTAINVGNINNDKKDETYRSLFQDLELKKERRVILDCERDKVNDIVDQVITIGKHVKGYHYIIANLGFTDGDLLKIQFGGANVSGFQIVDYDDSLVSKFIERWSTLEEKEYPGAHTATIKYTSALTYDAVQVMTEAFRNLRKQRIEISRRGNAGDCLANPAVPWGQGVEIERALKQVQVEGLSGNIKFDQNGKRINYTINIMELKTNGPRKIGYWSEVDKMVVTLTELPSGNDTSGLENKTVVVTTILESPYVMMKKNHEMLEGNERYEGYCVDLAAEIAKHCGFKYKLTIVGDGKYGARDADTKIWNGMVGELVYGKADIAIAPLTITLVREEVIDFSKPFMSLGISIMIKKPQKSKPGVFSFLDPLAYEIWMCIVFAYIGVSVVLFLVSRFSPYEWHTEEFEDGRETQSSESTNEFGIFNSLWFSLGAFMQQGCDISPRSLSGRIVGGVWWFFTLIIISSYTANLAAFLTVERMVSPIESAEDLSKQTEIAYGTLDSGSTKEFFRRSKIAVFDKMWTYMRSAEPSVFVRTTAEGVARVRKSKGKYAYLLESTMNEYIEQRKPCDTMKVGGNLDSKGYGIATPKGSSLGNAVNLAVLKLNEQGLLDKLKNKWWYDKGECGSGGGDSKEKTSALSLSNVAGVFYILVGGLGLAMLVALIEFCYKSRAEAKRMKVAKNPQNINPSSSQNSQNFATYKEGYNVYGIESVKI
# Active calls of the source: *; i = inactive; / = no result given; + = active, no number. The full list was thinned out, with hits kept by preference.
SMILES,GIRK2 activator,AMPAR-TARP mod
CCOc1ccc2ccccc2c1C(=O)NCC(c1cccs1)N(C)C (stereo not given),i,+
CCCNC(=O)Cn1cc(OC)c(=O)cc1CSc1nc(C)cc(C)n1,i,+
CCc1nc(SCC(=O)N(CC)CC)c(C#N)c2c1CCCC2,/,+
COc1ccc(CCNC(=O)Cn2ncn3nc4c(c3c2=O)CCCC4)cc1OC,i,/
O=C(NCC(F)(F)F)C1CCN(C(=O)CSCc2ccccc2)CC1,i,/
CCOc1ccccc1C(=O)NNC(=O)c1ccc(=O)n(Cc2ccccc2)c1,i,i
O=C(Cc1ccc(NS(=O)(=O)CCc2ccccc2)cc1)N1CCCC1,i,i
COc1ccc(-c2nnc3ccc(OCCNC(=O)c4ccccc4)nn23)cc1OC,i,i
Cc1nc2ccccn2c(=O)c1NC(=O)Nc1ccccc1Cl,i,i
COc1ccc(NS(=O)(=O)c2cccc([N+](=O)[O-])c2)cc1,/,i
CC(C)N1CCc2c(sc(NC(=O)c3ccc([N+](=O)[O-])cc3)c2-c2nc3ccccc3s2)C1,/,+
COc1ccccc1-c1c(C)nn2c(N3CCN(CCO)CC3)cc(C)nc12,i,i
CCOc1ccc(-c2ccc(=O)n(CCNC(=O)Nc3cc(Cl)ccc3OC)n2)cc1,i,i
CCOCC(=O)Nc1ccc2c(c1)CN(C(C)=O)CC2,i,i
CCn1c(=O)c2c(nc3n2CCCN3c2ccc(Oc3ccccc3)cc2)n(C)c1=O,/,i
Cc1ccc(Nc2ccc(NS(=O)(=O)c3c(C)noc3C)cc2)nn1,i,i
Cc1ccc(NS(=O)(=O)c2ccc(F)cc2)cc1N1CCCCC1=O,i,+
Cc1cc(C)c2c(n1)nn1c(NCCOCCO)cc(C)nc21,i,+
CCN(C1CCCCC1)S(=O)(=O)c1cc(C(C)C)c(C)cc1OC,/,+
CC(=O)Nc1ccc(S(=O)(=O)N2CCN(c3c(C)cccc3C)CC2)cc1,/,i
Cc1cccc(NC(=O)Nc2c(C)nc3ccccn3c2=O)c1,i,i
O=C(Nc1ccccc1C(F)(F)F)N1CCC2(CC1)NC(=O)N(Cc1ccccc1)C2=O,i,i
Fc1cccc(Cl)c1Cn1c(CN2CCCC2)nc2ccccc21,i,+
COc1cc(S(=O)(=O)Nc2cc(Cl)ccc2O)ccc1Cl,i,+
CN1CCN(C(CNC(=O)C2CCCCC2)c2ccc(F)cc2)CC1 (stereo not given),i,i
SMILES,GIRK2 activator,AMPAR-TARP mod
COc1cccc(COc2coc(C(=O)Nc3ccc(C)c(F)c3)cc2=O)c1,i,i
Cc1nn(-c2nc(C)c(C)c(=O)[nH]2)c(C)c1CCC(=O)Nc1ccc(C(C)C)cc1,i,i
O=C(NCCOc1ccc(F)cc1)c1ccc(Cl)c(Cl)c1,i,i
COc1cc(N2CCN(S(=O)(=O)c3c(C)noc3C)CC2)nc(OC)n1,i,i
O=C(NCCn1nc(-c2cccs2)ccc1=O)NCc1ccccc1,i,i
Cc1nnsc1C(=O)N1CCC(CNC(=O)Cn2cnc3c2c(=O)n(C)c(=O)n3C)CC1,i,i
Cc1ccc(S(=O)(=O)N2CCCCC2CC(=O)NC2CCCCC2)cc1 (stereo not given),/,i
COc1ccc(C(=O)NNC(=O)c2ccc(=O)n(Cc3ccccc3)c2)c(OC)c1,i,+
COc1cc(C(=O)Nc2nnc(-c3ccc(Br)s3)o2)cc(OC)c1OC,i,i
COc1ccc(S(=O)(=O)c2c(C)cc(C)n(CC(=O)Nc3cc(OC)ccc3OC)c2=O)cc1,i,i
O=C(Cc1cc(-c2ccc3c(c2)OCCO3)on1)NCc1ccccc1,i,+
COc1coc(C(=O)Nc2nc3ccc(Cl)cc3s2)cc1=O,i,+
O=S(=O)(NC1CCCC1)c1cccc2cnccc12,i,+
O=C(Nc1ccc(Cl)cc1)c1ccc(=O)n(Cc2cccc(Cl)c2)c1,i,i
CN(C)CCCNC(=O)C(=O)c1cn(CC(=O)N2CCOCC2)c2ccccc12,/,i
Cc1cc(-c2nnc(NC(=O)C3CCCN3S(=O)(=O)c3cccs3)o2)nn1C (stereo not given),i,i
Cc1ccc(C(=O)N2CCN(c3nc(C)cc(N4CCCC4)n3)CC2)cc1,/,+
CCOc1ccc(C(=O)NCCOc2ccc(-c3ccc(F)cc3)nn2)cc1,i,i
O=S(=O)(NCC1CCN(c2ncccn2)CC1)c1cccnc1,i,i
Cc1cc(C)cc(-n2ccnc(SCC(=O)Nc3c(C)cc(C)cc3C)c2=O)c1,/,+
COc1ccc(/C=C\C(=O)Nc2cc(C3CC3)nn2-c2nc(C(C)C)cc(=O)[nH]2)cc1OC,i,+
COC(=O)CSc1nnc(-c2cn(C)nc2OC)n1C,i,i
COc1ccc(-c2nnc3ccc(OCCNC(=O)Nc4ccc(F)cc4)nn23)cc1,i,+
Cc1ccc(-n2nc3c(c2-n2cccc2)CN(C(=O)c2ccc(F)c(F)c2)C3)cc1,i,i
COc1ccc(-c2nnc(SCC(=O)Nc3ccc(C)cc3)n2N)cc1OC,i,i
SMILES,GIRK2 activator,AMPAR-TARP mod
O=C(CC(c1ccccc1)c1ccccc1)N1CCN(c2ncnc3c2nnn3-c2ccccc2)CC1,/,+
COCC(=O)N1CCCc2ccc(NC(=O)CCSc3ccccc3)cc21,i,+
CC(=O)OCCN1C(=O)c2cccc3c(N4CCCCC4)ccc(c23)C1=O,/,+
Cc1cc(NC(=O)c2c(F)cccc2F)n(-c2nc3c(cnn3-c3ccc(C)c(C)c3)c(=O)[nH]2)n1,i,+
COC(=O)c1ccc(NC(=O)Cn2nc(S(=O)(=O)c3ccccc3)ccc2=O)cc1,i,i
CCOC(=O)c1ccccc1NC(=O)CSc1c(C)cnc2c1c(=O)n(C)c(=O)n2C,i,i
Cc1cc(C)c(S(=O)(=O)NC(C)C)cc1N(C)S(=O)(=O)c1ccccc1,/,+
CS(=O)(=O)c1ccc(NC(=O)c2cccc(S(C)(=O)=O)c2)cc1,/,i
O=C(Cc1cc(-c2ccc3c(c2)OCCO3)on1)NCc1cccs1,i,+
Cc1nnsc1C(=O)N1CCC(CNC(=O)c2c(-c3ccccc3Cl)noc2C)CC1,i,i
Cn1c(=O)[nH]c(=O)c2c1nc(N1CCNCC1)n2CC(O)COc1ccc(Cl)cc1 (stereo not given),/,+
COc1ccc(-n2c(COc3ccc4c(c3)OCO4)nnc2SCC(=O)c2ccccc2)cc1,/,i
Cc1nn(C2CCS(=O)(=O)C2)c2nc(-c3cccs3)cc(C(=O)N3CCC(C)CC3)c12 (stereo not given),i,i
CCOC(=O)N1CCc2c(sc(NC(=O)c3ccn(C)n3)c2C(=O)OC)C1,i,+
COc1cccc2sc(N(CCCN(C)C)C(=O)c3cc(C)nn3C)nc12,i,i
CC(C)C(=O)N1CCc2ccc(NS(=O)(=O)c3cccnc3)cc2C1,i,i
CCC(C)NC(=O)c1cc2cccc(OC)c2oc1=O (stereo not given),i,i
O=C(NCC1(c2cccs2)CCCC1)c1ccc(F)cc1Cl,i,i
O=C(c1cc2ccccc2oc1=O)N1CCC(Cn2cnc3ccccc32)CC1,i,i
O=C(NCC(c1ccco1)N1CCOCC1)C1CC=CCC1 (stereo not given),i,+
CC(=O)c1ccc(C(=O)Nc2nnc(-c3cc(C)n(C)n3)o2)cc1,i,+
O=C1/C(=C/c2c(F)cccc2Cl)Oc2cc(OC(=O)N3CCOCC3)ccc21,/,i
O=C(Nc1ccc(C(F)(F)F)cc1)c1ccc(S(=O)(=O)NCCc2ccccc2)o1,i,i
